High-throughput results as filed in PubChem.
JMJD2A Tudor: qHTS Assay for Inhibitors of JMJD2A-Tudor Domain; Lysine-specific demethylase 4A (Homo sapiens), O75164; AlphaScreen JMJD2A-Tudor / H3K4me3 peptide binding; Potency, µM (titrated, usually from 114 µM), most hits filed as inhibitors; 4.4% of 390,000 active; AID 504339, 2011; further: nearly all actives have a fitted effect of over 50% in size
CtBP-E1A blk: qHTS Assay for Inhibitors of the CtBP/E1A Interaction. AlphaScreen GST-E1A/His-CtBP binding, 1536-well; active compounds read low. activity change, % (no concentration beside the values). 0.49% of 340,000 active. AID 651724, 2012; in the data active means activity change below about -65%; inconclusive means mostly about -30% to -63%
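Steps: dispense buffer (Tris pH 8.0, NaCl 300 mM, TCEP 1 mM, BSA, Tween 20); add 5X protein mix (GST-E1A, His-CtBP, 125 nM each); pin 23 nL compound; 2 h at 37 °C, dark; add 5X beads (50 ug/mL); 1 h; read.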
TDP1 block: qHTS Assay for Inhibitors of Tyrosyl-DNA Phosphodiesterase (TDP1); Tyrosyl-DNA phosphodiesterase 1 (Homo sapiens), Q9NUW8; recombinant TDP1, AlphaScreen DNA substrate cleavage; Potency, µM (doses to about 130 µM), hits mostly inhibitors; 0.28% of 350,000 active; AID 485290, 2010; further: nearly all actives have a fitted effect of over 40% in size
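Compounds were preincubated with Tdp1 (1 nM final) for 15 min at room temperature before substrate (15 nM final) started a 5 min reaction; beads (10 ug/ml final) were then added for 10 min before AlphaScreen detection.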
BAZ2B inh: qHTS Assay for Inhibitors of BAZ2B; Bromodomain adjacent to zinc finger domain protein 2B (Homo sapiens), Q9UIF8; AlphaScreen BAZ2B-H3K14Ac peptide displacement; Potency, µM (titrated, usually from 114 µM), hits mostly inhibitors; 4.4% of 360,000 active; AID 504333, 2011; further: nearly all actives have a fitted effect of over 60% in size
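AlphaScreen luminescence quantifies BAZ2B engagement of H3K14Ac peptide; the protein and biotinylated peptide are both at 50 nM final, buffer PBS pH 7.4 with 0.01% Tween-20, all steps at room temperature.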
Six1-Eya2 blk: qHTS Assay for Inhibitors of the Six1/Eya2 Interaction. AlphaScreen GST-Six1/His-Eya2 binding, biochemical; active compounds read low. Homeobox protein SIX1 (Homo sapiens) + Protein phosphatase EYA2 (Homo sapiens), …. 0.56% of 360,000 active. activity change, % (no concentration beside the values); in the data active means activity change below about -65%; inconclusive means mostly about -30% to -63%
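AlphaScreen with GST-Six1 and His-Eya2 (5X mix: 250 nM and 500 nM), glutathione donor and nickel acceptor beads; buffer 50 mM Tris pH 8.0, 300 mM NaCl, 1 mM TCEP; 1 h at 37 C in the dark.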
HP1b binding inh: HTS for Inhibitors of HP1-beta Chromodomain Interactions with Methylated Histone Tails | AlphaScreen HP1-beta / biotin-H3K9me3 peptide binding | Potency, µM (doses to about 114 µM), usual class: inhibitors | 0.56% of 390,000 active | AID 540317, 2011; further: nearly all actives have a fitted effect of over 70% in size
Target sequence (P83916 whole entry, looked up): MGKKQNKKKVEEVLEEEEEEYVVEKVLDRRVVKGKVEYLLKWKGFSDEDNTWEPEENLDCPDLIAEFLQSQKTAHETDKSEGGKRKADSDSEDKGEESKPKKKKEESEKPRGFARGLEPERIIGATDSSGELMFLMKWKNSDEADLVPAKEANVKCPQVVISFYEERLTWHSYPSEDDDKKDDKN
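AlphaScreen: HP1-beta (50 nM) preformed 30 min with biotin-H3(1-18)K9me3 peptide (50 nM) in PBS pH 7.4, 0.01% Tween-20. Compound added for 30 min at RT, then streptavidin donor/nickel chelate acceptor beads (10 ug/mL) for 30 min.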
Numbers stand for hits; n = inactive; u = inconclusive; x = no result given; [ ] = remark or other dose. Sampled rows, rich in hits. Any-hit rate of the full collection: about 5.3%. Unless noted, the call rests on the fitted dose curve; in most records, active means well fitted inhibition curve with a large enough effect; inconclusive means small, poorly fitted or top-dose-only effect; inactive means no such curve, though single readings can be large or run the other way.

SMILES	JMJD2A Tudor	CtBP-E1A blk	TDP1 block	BAZ2B inh	Six1-Eya2 blk	HP1b binding inh
O=C(/C=C/c1ccccc1Cl)NC1CCS(=O)(=O)C1 (stereo unspecified)	5.01µM	n	n	n	n	n
Cc1cccnc1NC(=S)NC(=O)/C=C/c1ccccc1	n	n	n	79.4µM	u	n
COc1cc(OC)c(OC)cc1CN1CCN(S(=O)(=O)c2ccc(NC(C)=O)cc2)CC1	1µM	n	n	50.1µM	n	u
COc1ccc(Cl)cc1-c1csc(N)n1	n	x	n	n	n	n
Cc1ccc(N2CCN(C(=O)C3CCN(S(=O)(=O)c4ccc5c(c4)oc(=O)n5C)CC3)CC2C)cc1 (stereo unspecified)	n	x	n	n	x	n
Cc1ccc(-c2c[n+](CC(=O)Nc3ccc(C)cc3C)c3n2CCC3)cc1	n	n	n	n	n	n
CNC(=O)[C@H](Cc1c[nH]c2ccccc12)NC(=O)[C@@H](CC(=O)NO)CC(C)C	x	x	n	x	x	x
CSC1CCCCC1(O)CSc1nc2c(cc1C#N)CCCC2 (stereo unspecified)	20µM	n	n	n	n	u
CCOC(=O)CN1NC2(CCCCCC2)NC1=S	50µM	n	n	n	n	n
Cc1ccc2c(c1)sc1nc(-c3cc4ccccc4oc3=O)cn12	n	x	n[12.3 µM]	n	x	n
COc1cc(CN2CCN(C(=O)c3ccc(-c4ccccc4)cc3)CC2)cc(OC)c1OC	7.9µM	n	n	n	n	u
Cc1nn(C)c(C)c1S(=O)(=O)NC1CCCC1	n	n	n	n	n	n
CC1CCN(C2=C(NS(=O)(=O)c3ccc(Cl)cc3)C(=O)c3ccccc3C2=O)CC1	45µM	u	n	4.5µM	n	u
CCCN1C(=O)/C(=C\C=C2/Sc3ccccc3N2CCO)SC1=S	n	n	n	n	n	n
O=C1c2ccccc2C(Nc2ccc3c(c2)OCO3)N1Cc1ccc2c(c1)OCO2 (stereo unspecified)	45µM	n	n	20µM	u	u
CCn1c(=O)c(=O)n(CC)c2cc(N3CCCCC3)c(NC(=O)c3cccc(OC)c3)cc21	n	x	n	n	x	n
COc1cccc2c(SCC(=O)N/N=C/c3ccc(O)c(O)c3)cc(C)nc12	u	-74	u	u	-71	n
COc1ccc(CCNC(=O)CSCc2ccc([N+](=O)[O-])cc2)cc1OC	20µM	n	n	n	n	u
CCOc1ccc(C(=O)N(Cc2cc(OC)c(OC)c(OC)c2)c2ccccn2)cc1	n	x	n	n	x	n
O=C(N/N=C/c1ccc(O)c(O)c1)N/N=C/c1ccc(O)c(O)c1	11µM	u	x	32µM	u	35µM
CCOc1ccc(NC(C)c2cc(Cl)ccc2O)cc1 (stereo unspecified)	u	n	n	35µM	n	u
COc1ccc(C(=O)N/N=C/c2sc3ccccc3c2O)cc1	u	-65	n	45µM	-74	n
COc1ccc(NC(=O)Cn2nnc(C(=O)NCc3ccc4c(c3)OCO4)c2N)cc1	n	n	n	n	n	n
COc1ccc(OC)c(NC2c3ccccc3C(=O)N2Cc2ccc3c(c2)OCO3)c1 (stereo unspecified)	45µM	u	n	35µM	u	u
Cc1ccc(Nc2nc(-c3ccc(O)c(O)c3)cs2)nc1	32µM	n	n	40µM	n	u
SMILES	JMJD2A Tudor	CtBP-E1A blk	TDP1 block	BAZ2B inh	Six1-Eya2 blk	HP1b binding inh
COc1ccc(NC(=O)CC(C)S(=O)(=O)c2cc3c(cc2C)NC(=O)CO3)cc1OC (stereo unspecified)	n	x	n	n	x	n
Cc1ccc(Cl)cc1NC(=O)Cn1nc2c(cc1=O)CC(C)CC2 (stereo unspecified)	n	x	n	n	x	n
COc1cccc(OC)c1OCCN1CCCC1	n	x	x	n	n	n
COc1cc(C(=O)N2CCN(CCCc3ccccc3)CC2)cc(OC)c1OC	20µM	n	x	x	n	n
CCOc1ccc(CNc2cc(C)nc3nc(-c4cccc(C)c4)nn23)cc1OC	n	x	n	n	x	n
O=C(/C=C/c1cn(CC(O)CN2CCCCCC2)c2ccccc12)c1ccccc1 (stereo unspecified)	u	x	n	u	x	n
CCOc1cc(/C=N/NC(=O)C(=O)Nc2cc(Cl)ccc2C)ccc1O	n	n	n	n	n	n
O=C(c1cccs1)N1CCCC(c2nc3c(nnn3Cc3cccc(Cl)c3)c(=O)[nH]2)C1 (stereo unspecified)	n	n	n	n	n	n
Brc1csc(CN2CCc3nc(Nc4ccccc4)ncc3C2)c1	n	x	n	u	x	n
COCCOc1ccc(C(F)(F)F)cc1Nc1nc2ccccc2o1	28.2µM	n	n	n	n	n
COC(=O)c1cc2sc(C)cc2n1Cc1cccc(OC)c1	n	x	n	n	x	n
CCCn1c(SCC(=O)NCc2ccc(OC)cc2)n[nH]c1=O	n	n	n	n	n	n
CCOC(=O)C1=C(N)Oc2cc(O)ccc2C1c1ccccc1 (stereo unspecified)	n	x	x	n	n	n
Cc1cccc(NC(=O)c2sc(-n3nc(C)c(CCC(C)C)c3C)nc2C)c1	n	x	n	n	x	n
c1ccc(Cn2nnnc2C(c2ccccc2)N2CCN(c3nc4ccccc4s3)CC2)cc1 (stereo unspecified)	n	n	n	x	n	n
Cc1ccc2c(c1)c1c(n2C)C(C(N)=O)CCC1 (stereo unspecified)	n	n	n	n	n	n
CCCCC1=CC2=C(OC(C)=O)C(=O)C(C)(OC(=O)CCC(=O)OC)C(=O)C2=CO1 (stereo unspecified)	x	x	n	x	x	x
COc1ccc(C2Nc3ccccc3C(=O)N2Cc2ccc(C(C)(C)C)cc2)cc1COc1ccc(NC(C)=O)cc1 (stereo unspecified)	u	x	n	x	x	x
CCn1ccnc1CN(C)Cc1cn(-c2ccc(C)cc2)nc1-c1ccc(F)cc1	u	x	n	50.1µM	n	u
Cc1ccc(/C=C/c2onc(C)c2S(=O)(=O)N2CCC(C(=O)NCC(C)c3ccccc3)CC2)cc1 (stereo unspecified)	n	x	n	n	x	n
COc1cccc(OC)c1OCCN(C)C	1µM	n	n	35µM	n	u
CC1CCCN(CCCCOc2cccc(Br)c2)C1 (stereo unspecified)	50µM	n	n	50µM	n	n
N#Cc1nc(Nc2cccc(F)c2)nc(NC2CCCC2)n1	n	x	n	x	x	x
O=C(c1ccccc1)C1C(c2ccccc2)C1[N+](=O)[O-] (stereo unspecified)	n	n	n	n	n	n
Cc1cccc(C(=O)NCC(=O)OCc2cc(=O)n3nc(C4CCCCC4)sc3n2)c1	n	x	n	n	x	n
COCCSc1nnc(NC(=O)C2CC(=O)N(C3CCCC3)C2)s1 (stereo unspecified)	n	n	n	n	n	n
